Bioassay records deposited in PubChem BioAssay by National Center for Advancing Translational Sciences (NCATS).
HCV inhibitor: qHTS Assay for Inhibitors of Hepatitis C Virus (HCV). 3.4% of 340,000 active. Potency, µM (top dose mostly 41.8 µM), inactives show top-dose activity change, negative = inhibition, actives largely listed as inhibitors. Huh7.5.1 HCVcc-Cre infection, luciferase reporter, 44 h. AID 651820, 2012; also: potency is read from the fitted curve at half-maximal effect; % is scaled to controls: 0 for no effect and ±100 for the full control effect
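1,000 cells/well; 4 h culture; + compound; + HCVcc-Cre (~0.5 moi); 44 h; luciferase substrate, RT 15 min; read 15 sec.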
Pf growth 48h: Primary qHTS for delayed death inhibitors of the malarial parasite plastid, 48 hour incubation | P. falciparum luciferase growth in erythrocytes, 48 h | Potency, µM (series often up to 28.7 µM), for the others: at the top dose activity change, negative = inhibition, most hits filed as inhibitors | 5.9% of 310,000 active; also: potency is read from the fitted curve at half-maximal effect; % is scaled to controls: 0 for no effect and ±100 for the full control effect
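Erythrocytes infected with P. falciparum carrying an integrated firefly luciferase reporter (2% hematocrit, 0.1% parasitemia final) were exposed to compounds in RPMI 1640 with 0.5% Albumax at 37 C, 5% CO2. Growth inhibition was scored as reduced luminescence.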
Shiga toxin inh: A qHTS for Small Molecule Inhibitors of Shiga Toxin; Vero cells, Shiga toxin protein synthesis inhibition reporter; inhibition, % at 38.7 µM; 9.2% of 290,000 active; AID 2315, 2010; in the data active = inhibition mostly above about 28%, no sharp cut-off; inactive = mostly below about 43%; also: 0% is about no effect
AMA1-RON2 inh: qHTS for Inhibitors of AMA1-RON; Towards Development of Antimalarial Drug Lead: Primary Screen. 0.2% of 360,000 active. Potency, µM (titrated, usually from 58.2 µM), for the others: at the top dose activity change, negative = inhibition, actives largely listed as inhibitors. Plasmodium falciparum AMA1 (3D7) - RON2 peptide interaction. AlphaScreen AMA1-biotinylated RON2 peptide binding;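 also: potency is read from the fitted curve at half-maximal effect; 0% = vehicle wells and -100% = peptide control; nearly all actives have a fitted effect of over 45% in size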
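AMA1 (3D7) with his tag at 25 nM final met compounds first, then biotinylated RON2 peptide at 25 nM; detection used donor plus acceptor beads, 10 µg/mL apiece, read by AlphaScreen after 30 min at room temperature.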
Pf growth 96h: Primary qHTS for delayed death inhibitors of the malarial parasite plastid, 96 hour incubation; 6.9% of 320,000 active; P. falciparum luciferase reporter growth, 96 h; Potency, µM (highest dose often 28.7 µM), for the others: at the highest dose activity change, negative = inhibition, hits mostly inhibitors; also: potency is read from the fitted curve at half-maximal effect; % is scaled to controls: 0 for no effect and ±100 for the full control effect
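Erythrocytes infected with luciferase-expressing P. falciparum were dispensed at 2% hematocrit and 0.05% parasitemia (final), then incubated with compounds 96 hours at 37 C in 5% CO2. Luminescence after detection reagent addition reported growth.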
CHX counter: Cycloheximide Counterscreen for Small Molecule Inhibitors of Shiga Toxin; cell reporter, cycloheximide protein synthesis inhibition counterscreen; max response, %; 12% of 300,000 active; in the data active = max response mostly above about 13%, no sharp cut-off; inactive = mostly below about 14%; also: read at 38.3 µM for the half of the compounds with a filed dose; 0% is about no effect
Numbers without * were called inactive; u = inconclusive; x = no result shown; [ ] = remark or other dose. Only some compounds are listed: those with a hit (about 21% of all), similar ones and a draw of the others. Unless noted, calls follow the shape of the dose curve; as a rule, active = well fitted curve in the direction sought with a large enough effect; inconclusive = small, poorly fitted or top-dose-only effect, or another doubt; inactive = no such curve, though single readings can be large; an effect the other way counts as inactive or inconclusive.

SMILES | HCV inhibitor | Pf growth 48h | Shiga toxin inh | AMA1-RON2 inh | Pf growth 96h | CHX counter
NC(=O)C1CCN(C(=O)CCSc2ccc(Cl)cc2)CC1 | 19% | 17% | 27 | -3% | 22% | 25
O=C(CC1C(=O)NCCN1CC1CCCCC1)NCc1cc(F)ccc1F (stereo not drawn) | 4% | -27% | -3 | 17% | -16% | -3
COCCCN1C(=O)C(CC(=O)NC(c2ccccc2)c2ccccc2)CC(C(=O)N2CCOCC2)=C1C (stereo not drawn) | x | x | x | 6% | x | x
Cc1cc(C(=O)N(NC(=O)C(C)C)c2ccccc2)cs1 | -14% | -12% | 19 | 2% | 8.3µM* | -1
Cc1ccccc1NC(=O)c1cnc(Nc2nc3ccccc3s2)nc1C | x | 33% | -6 | x | 83% | 1
N=c1n(Cc2ccccc2)c2ccccc2n1CC(O)COc1ccc(Cl)cc1Cl (stereo not drawn) | 11µM* | u | -50 | -5% | 0% | -5
Nc1cc(Cl)ccc1C(=O)OCC(=O)N1CCCC1 | 9% | 61% | 35 | -3% | 83% | 17*
O=C(Nc1ccc(F)cc1)c1ccc(CSc2ccc(Cl)cc2)o1 | -7% | 32% | 2 | 13% | 5% | 8
COc1ccc(NC(=S)N2CCCC(c3nc4ccc(C)cc4[nH]3)C2)c(OC)c1 (stereo not drawn) | u | -5% | 17 | 18% | -30% | 10
O=C1c2ccccc2C(=O)C1c1ccc(F)cc1 | x | -7% | x | x | u | x
Oc1ccccc1/C=N/Nc1nccnc1Cl | u | x | 106 | -5% | -11% | 38*
CC(=O)Nc1ccc(-c2csc(NC(=O)CC(NC(C)=O)c3ccccc3)n2)cc1 (stereo not drawn) | -9% | u | -2 | 4% | u | -1
Cc1cc(-c2ccc(C)c(S(=O)(=O)NCC3CCN(Cc4ccccc4F)CC3)c2)on1 | u | u | 3 | -6% | -14% | -3
NC(=O)N/N=C/c1ccccc1OCc1cccc2ccccc12 | -12% | 18% | -6 | 11% | 13µM* | -1
NC(=O)c1ccccc1NC(=O)c1ccccc1Cl | 15% | 3% | 44 | -8% | u | 11
Cc1cccc(NC(=O)CN(C)C(C)C(=O)Nc2ccc(S(=O)(=O)N3CCCC3)cc2)c1C (stereo not drawn) | u | 13µM* | x | 34% | u | x
COc1cc(/C=C/c2ccc3cccc(O)c3n2)c(Br)cc1O | x | u | 93* | x | 21% | 40*
Cc1ccc(C2=NN(S(=O)(=O)c3ccccc3)C(c3ccco3)C2)cc1 (stereo not drawn) | 13µM* | 9.3µM* | x | -7% | 12µM* | x
COc1cc(C(=O)OC2C[C@H]3CC[C@@H](C2)N3)ccc1O (stereo partly drawn) | -8% | 12µM* | -5 | -1% | u | -1
CCCc1ccc2oc(C(=O)N3CCN(C4CCS(=O)(=O)C4)CC3)c(C)c2c1 (stereo not drawn) | 1% | 8% | 19 | -1% | u | 23*
CC(NC(=O)C1CCN(C(=O)Nc2ccccc2)CC1)c1ccc(Cl)cc1 (stereo not drawn) | -15% | u | x | -6% | -32% | x
O=C(/C=C/c1ccc(F)cc1)N1CCCc2ccccc21 | 9% | 0% | 43* | -3% | u | 38
O=C(NC1CCCCC1)C(c1ccc2ncccc2c1)N(Cc1ccccc1)C(=O)c1cccs1 (stereo not drawn) | u | 10µM* | 1 | -1% | u | -2
CCC1(C)Cc2c(sc3nc(SC)nc(NCCN(C)C)c23)CO1 (stereo not drawn) | u | u | -10 | -3% | 3.7µM* | -2
COc1ccc(-c2noc(COC(=O)c3ccco3)n2)cc1OC | 0% | 20% | x | -1% | 6% | x
SMILES | HCV inhibitor | Pf growth 48h | Shiga toxin inh | AMA1-RON2 inh | Pf growth 96h | CHX counter
Oc1ccc(Nc2nc(-c3ccc4ccccc4c3)cs2)cc1 | x | x | 121* | x | u | 49*
N#CC1=C(N)Oc2c(c(=O)sc3ccccc23)C1c1ccncc1 (stereo not drawn) | 22% | 8% | 7 | -9% | -9% | 20*
COc1ccc(S(=O)(=O)N2CCC3(CC2)OCCN3S(=O)(=O)c2c(C)cc(C)cc2C)cc1 | u | 1µM* | x | -25% | 0.83µM* | x
c1ccc(N/N=C(\Cc2nc3ccccc3[nH]2)c2ccccc2)cc1 | -9% | -86% | 48* | 76% | u | 52*
Clc1ccccc1CN1CCN(c2ncccn2)CC1 | -9% | -4% | 9 | u | u | 10
O=C(NC(NC(=S)Nc1ccccc1)C(Cl)(Cl)Cl)c1cccc(Cl)c1 (stereo not drawn) | 11µM* | u | 16 | -3% | 13µM* | 11
Cc1ccccc1OCC(=O)Nc1ccc2[nH]ncc2c1 | -16% | 23% | 16 | -14% | 12µM* | 15*
O=C(CSc1nc2c(sc3ccccc32)c(=O)n1CCO)NCc1ccco1 | 4% | 32% | -12 | -9% | 96% | -3
CCC(NC(=O)Cc1cccs1)c1ccccc1 (stereo not drawn) | 7% | 3% | -9 | 10% | 5.9µM* | 2
O=C(c1ccc(=O)[nH]c1)N(c1ccccc1)C(CCc1ccccc1)c1nc2ccccc2[nH]1 (stereo not drawn) | x | x | x | 0% | x | x
COc1cccc(-c2csc(NC(=O)Oc3ccccc3)n2)c1 | 10% | 40% | 137* | 0% | 108% | 48*
C#CCOCCOCCOCCNc1nc(N2CCN(C(=O)[C@H]([C@@H](C)CC)n3cc(CCCN=C(N)N)nn3)CC2)nc(N2CCN(C(=O)[C@H]([C@@H](C)CC)n3cc(CCC(=O)O)nn3)CC2)n1 | 3%[8.37 µM] | x | x | -8% | x | x
C[C@@H]1CN([C@@H](C)CO)S(=O)(=O)c2ccc(Br)cc2O[C@H]1CN(C)C(=O)Nc1ccc2c(c1)OCO2 | x | x | x | 7% | x | x
Cc1nn(C)cc1CN1CCC(CO)(CCOc2ccccc2)CC1 | 8% | 35% | -8 | 0% | u | -2
COc1ccc(-c2cc(C(=O)N3CCc4ccccc4C3)no2)cc1OC | -28% | -10% | -3 | -3% | u | -3
